High-throughput results as filed in PubChem.
HIF-2a block: HIF-2a inhibition; 786-0 RCC cells HIF-2a reporter, luciferase luminescence, overnight; inhibition, % at 18.8 µM; actives 0.72% (n = 360,000);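 active means inhibition of the luminescence signal of 40% or more relative to plate controls, in a single-dose primary screen at 18.75 µM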
TWEAK-Fn14 inh: TWEAK-Fn14 signaling inhibition. TWEAK-stimulated Fn14 reporter cells, luciferase luminescence, 8 h. inhibition, % at 10 µM. actives 2% (n = 360,000). AID 1159606; in the data active means inhibition above about 50%
KKLEB cytotox: counter-screen for CF NF-kB inhibitors: cytotoxicity; KKLEB CF airway cells viability, ATPlite luminescence, overnight; hits give low values; cells stimulated with P. aeruginosa culture filtrate; activity change (cytotoxicity), % at 5 µM; actives 0.36% (n = 360,000);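 active means corrected activity change at or below -50% at 5 µM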
TROY signal inh: inhibitors of TROY-dependent NF-kB signaling | Q293 LMP1-TROYcd NF-kB luciferase reporter, 4 h | actives 0.98% (n = 360,000) | inhibition, % at 10 µM | AID 1347056;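 active means compounds whose plate-normalised and pattern-corrected inhibition of the luciferase reporter signal at the single screening dose is 50% or more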
CF NFkB block: blocks PAF-induced NF-kB reporter in cystic fibrosis cells. KKLEB NF-kB-GFP reporter, GFP fluorescence overnight. inhibition, % at 5 µM. actives 0.86% (n = 360,000). AID 588850;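 active means at least 50% inhibition at 5 µM, scaled per plate between neutral and stimulator controls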;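 further: PAF is a Pseudomonas aeruginosa culture filtrate used as stimulus; plate controls were PAF-stimulated DMSO wells for no effect and unstimulated DMSO wells for full effect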
Peg3 prom inh: inhibitors of Peg3 promoter. inhibition, % at 20 µM. actives 1.7% (n = 360,000). HeLa PEG-Prom luciferase reporter, luminescence, overnight;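 active means inhibition of at least 50% at 20 µM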
Mdm2-MdmX confirm: Mdm2/MdmX (human) interaction inhibition, confirmed. shares compounds with HIF-2a block. SaOS-2 split-luciferase Mdm2/MdmX complementation, luminescence. inhibition, % at 8 µM. actives 99% (n = 740);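 active means mean inhibition of the luminescence signal across two replicates at or above 26 percent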
HIF-2a conf: HIF-2a inhibition, single concentration confirmation. shares compounds with HIF-2a block. 786-0 RCC cells, HIF-2a luciferase reporter luminescence, overnight. inhibition, % at 18.8 µM. actives 56% (n = 1,800). AID 651580;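 active means mean inhibition across four replicates of at least 40 percent at the single tested concentration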
HIF-1a counter: inhibits HIF-1a reporter, a counter-screen for HIF-2a inhibitors. shares compounds with HIF-2a block. MiaPaCa-2 HIF-1a luciferase reporter, desferoxamine, overnight. inhibition, % at 18.8 µM. actives 72% (n = 1,800). AID 651589;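 active means mean inhibition of the reporter signal across four replicates at the single tested dose of 50% or more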
* = called active by the depositor; . = not tested or not shown. Shown are actives, neighbours in structure and some others; about 4% of the full set was active somewhere.

SMILES	HIF-2a block	TWEAK-Fn14 inh	KKLEB cytotox	TROY signal inh	CF NFkB block	Peg3 prom inh	HIF-2a conf	HIF-1a counter	others
COc1cccc(NC(=S)NC(Cc2ccccc2)c2ccccc2)c1 (configuration not stated)	18.3	-1.2	-3.9	11.3	21.1	33.4	.	.
Cc1nn(-c2ccccc2)c2sc(C(=O)O)cc12	10.8	-1.5	-10.3	-9.8	6.1	-13.2	.	.
O=C(c1ccccc1)c1nn(-c2ccc(Cl)cc2)c(=O)cc1C(F)(F)F	46.3*	74.0*	-15.2	-48.0	-4.1	78.7*	-1.7	106.8*	Mdm2-MdmX confirm=103.0*
O=C(/C=C/c1ccccc1)CC(O)(c1ccccc1)C(F)(F)C(F)F (configuration not stated)	70.3*	68.5*	-33.9	63.9*	22.6	101.3*	52.6*	105.8*
COc1ccc(S(=O)(=O)N2CCCC2)cc1C(=O)O	16.1	-1.0	-4.2	2.9	-3.8	1.4	.	.
Cc1ccccc1-n1nnnc1Sc1nnnn1-c1ccccc1	49.0*	87.8*	-69.4*	43.6	77.6*	108.8*	-14.6	100.3*	Mdm2-MdmX confirm=103.7*
CC(=O)Nc1ccc(S(=O)(=O)N2CCN=C2SCc2ccc([N+](=O)[O-])cc2)cc1	2.8	24.0	2.4	11.3	-3.2	9.7	.	.
N#Cc1c(NC(=O)CCCC(=O)O)sc2c1CCCCC2	63.0*	-9.2	-7.6	0.7	-8.6	-156.8	66.7*	17.6
O=C(NCc1ccco1)c1cccc2c1C(=O)c1ccc(/C=C/c3ccccc3)cc1S2(=O)=O	1.1	35.4	-17.3	10.5	6.2	-9.9	.	.
C/C(=N\NC(=O)c1nnn(-c2nonc2N)c1CSc1ccc(C)cc1)c1cccnc1	15.4	-14.9	1.0	15.8	-16.9	20.6	.	.
CCCCCOC(=O)c1c(N)n(CCOC)c2nc3ccccc3nc12	-14.7	19.6	-6.7	-0.5	-19.5	19.5	.	.
CN(CCC1CCOCC1)C(=O)C1CCC(=O)N(CCc2ccccc2)C1 (configuration not stated)	4.8	-5.8	6.5	-10.5	-2.6	9.1	.	.
CCOC(=O)C1CCCN(C(=S)NC(=O)c2cc(Br)ccc2Cl)C1 (configuration not stated)	-7.1	-10.1	9.2	-15.9	-29.1	13.6	.	.
NS(=O)(=O)c1cccc(Nc2nc3ccccc3nc2NS(=O)(=O)c2ccc(Cl)cc2)c1	-20.1	8.8	1.4	26.1	8.8	17.8	.	.
CCCOc1ccc(C(=O)C(CN2CCCC2)c2ccccc2)cc1 (configuration not stated)	85.5*	32.9	-61.0*	15.6	38.5	108.5*	-17.7	103.9*
N#Cc1cccc2c1-c1ccccc1/C2=N/NC(N)=S	47.8*	-63.9	-7.5	0.9	-167.0	40.3	-8.8	31.9
O=S1(=O)C[C@H](N2CCC[C@@H]2CO)[C@@H](COCc2ccccc2)N1	4.9	-4.0	2.5	8.0	-15.5	-14.8	.	.
CCOC(=O)C1CCCCN1C(=O)CCc1c(C)nc2ncnn2c1C (configuration not stated)	62.8*	21.1	13.0	-2.8	5.6	4.5	49.3*	28.3
CCc1ccc(-c2nc(CSCC(=O)NCc3ccco3)c(C)o2)cc1	40.5*	65.0*	-4.8	45.0	-9.5	13.7	43.9*	38.5
CN(C)CCCN(C(=O)c1sc2ccccc2c1Cl)c1nc2c(F)cccc2s1	-8.2	-16.4	-6.7	-34.8	6.3	-7.7	.	.
COCCN(Cc1ccco1)C(=O)Cn1ncc2c(=O)oc3ccccc3c21	45.2*	1.5	6.8	18.8	-11.8	6.6	-4.5	17.6
Oc1ccc(Nc2nc(N3CCCC3)c3ccccc3n2)cc1	45.7*	-149.9	-3.5	-22.6	-65.3	99.5*	34.7	104.3*
